# Screens as filed in PubChem BioAssay.
# GLS inhibitor – qHTS for Inhibitors of Glutaminase (GLS); GLS enzymatic activity, qHTS titration; Potency, µM (highest dose often 45.5 µM), hits mostly inhibitors; 410,000 compounds, 0.21% hits
#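 Assay buffer: 45 mM KH2PO4 pH 8.2, 0.02% Tween-20. hKGA acts on L-glutamine (1 mM solution added); product glutamate is reported by an oxidase/peroxidase Amplex Red coupling, with fluorescence taken at baseline and 30 min.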
# BAZ2B inh – qHTS Assay for Inhibitors of BAZ2B; Bromodomain adjacent to zinc finger domain protein 2B (Homo sapiens), Q9UIF8; Potency, µM (titrated, usually from 114 µM), hits mostly inhibitors; 360,000 compounds, 4.4% hits; AlphaScreen BAZ2B-H3K14Ac peptide displacement; also: nearly all actives have a fitted effect of over 60% in size
#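 Complex of BAZ2B and biotin-H3K14Ac (50 nM apiece) forms over 30 min at RT, then faces library compounds up to 110 uM for another 30 min; AlphaScreen beads added, 20 min dark incubation, luminescence read.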
# HP1b binding inh – HTS for Inhibitors of HP1-beta Chromodomain Interactions with Methylated Histone Tails. AID 540317, 2011. AlphaScreen HP1-beta / biotin-H3K9me3 peptide binding. 390,000 compounds, 0.56% hits. Chromobox protein homolog 1 (Homo sapiens), P83916. Potency, µM (top dose mostly 114 µM), most hits filed as inhibitors; also: nearly all actives have a fitted effect of over 70% in size
#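 AlphaScreen: HP1-beta (50 nM) preformed 30 min with biotin-H3(1-18)K9me3 peptide (50 nM) in PBS pH 7.4, 0.01% Tween-20. Compound added for 30 min at RT, then streptavidin donor/nickel chelate acceptor beads (10 ug/mL) for 30 min.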
# L3MBTL1 block – qHTS Assay for the Inhibitors of L3MBTL1. Lethal(3)malignant brain tumor-like protein 1 (Homo sapiens), Q9Y468. AlphaScreen L3MBTL1–H3K9me1 peptide binding. AID 485360, 2010. Potency, µM (top dose mostly 57.1 µM), actives largely listed as inhibitors. 230,000 compounds, 0.66% hits; also: nearly all actives have a fitted effect of over 60% in size
#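 L3MBTL1 50 nM + b-AHA-H3(1-15)K9me1 75 nM, 30 min RT; compound added, 30 min RT; streptavidin donor/Ni-chelate acceptor beads 10 ug/mL each final, 30 min RT dark; AlphaScreen read.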
# G9a block – qHTS Assay for Inhibitors of Histone Lysine Methyltransferase G9a; 350,000 compounds, 8.8% hits; Potency, µM (highest dose often 102 µM), most hits filed as inhibitors; G9a H3K9 monomethylation, AlphaScreen, 2 h; AID 504332, 2011; also: nearly all actives have a fitted effect of over 75% in size
#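 AlphaScreen detection with an anti-monomethyl H3K9 antibody quantified product after a 2 h room-temperature reaction containing 500 nM biotinylated H3K9 peptide, 20 µM SAM and 20 nM enzyme, which had been preincubated 15 min with compound.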
# JMJD2A Tudor inh – qHTS Assay for Inhibitors of JMJD2A-Tudor Domain; Lysine-specific demethylase 4A (Homo sapiens), O75164; 390,000 compounds, 4.4% hits; AlphaScreen JMJD2A-Tudor / H3K4me3 peptide binding; Potency, µM (doses to about 114 µM), most hits filed as inhibitors; also: nearly all actives have a fitted effect of over 50% in size
# Numbers stand for hits; – = inactive; ? = inconclusive; · = no result shown; [ ] = dose if it differs, or a comment. Most compounds without a hit are left out; they make up all but 10% or so of the library. Calls follow the shape of the dose curve; as a rule, active = well fitted curve in the direction sought with a large enough effect; inconclusive = small, poorly fitted or top-dose-only effect, or another doubt; inactive = no such curve, though single readings can be large; an effect the other way counts as inactive or inconclusive.
SMILES,GLS inhibitor,BAZ2B inh,HP1b binding inh,L3MBTL1 block,G9a block,JMJD2A Tudor inh
COc1ccc(NC(=O)COC(=O)c2ccccc2SCC(=O)N2CCCC2)cc1,–,–,–,–,39.8µM,–
CCCCn1nnnc1C(c1ccccc1)N1CCN(c2cc(C)ccc2C)CC1 (stereo not given),–,·,·,·,·,·
COc1cccc(Cc2n[nH]c(=S)n2Cc2ccco2)c1,–,–,–,–,7.9µM,14µM
O=C(CCCCCNC(=S)Nc1ccccc1)C[N+](=O)[O-],–,–,–,–,44.7µM,–
COc1ccc(/C=N/Nc2nnc(C)n2N)cc1OC,?,–,–,·,–,–
CN(CC(=O)Nc1ccc(F)c(F)c1F)C(=O)C1CCCN1C(=O)c1cccs1 (stereo not given),–,·,·,·,·,·
COc1ccc(NC(=O)C2=C(C)Nc3ncnn3C2c2ccc[nH]2)cc1 (stereo not given),–,–,–,·,–,–
COc1ccc(CN2CCCC(CO)(Cc3ccc(F)cc3)C2)cc1C (stereo not given),–,–,–,–,–,–
COc1ccc(S(=O)(=O)Nc2cc3c4c(c2)CCC(=O)N4CCC3)cc1,–,–,–,–,–,–
Cc1cc(-c2n[nH]c(=S)n2Cc2ccco2)nn1C,–,–,–,–,8.9µM,6.3µM
Cc1cccc2c1c(N=NC(N)=S)c(O)n2C1OC(CO)C(O)C(O)C1O (stereo not given),–,–,–,–,35µM,–
COc1ccc(/C=C2\SC(=S)N(CCC(=O)Nc3ccccc3C(=O)O)C2=O)cc1,–,?,?,·,71µM,?
Cc1nn(C(=O)COc2ccc(Cl)cc2)c(C)c1Sc1ccccc1,–,–,–,·,–,–
Cc1c(Cl)ccc2c1NC(=O)[C@]21[C@@H]2C(=O)N(Cc3ccccc3)C(=O)[C@@H]2[C@@H]2CCCN21,–,–,–,–,44.7µM,–[11.4 µM]
COc1cc(C(=O)Nc2c(C(=O)O)[nH]c3ccccc23)cc(OC)c1OC,–,–,–,·,16µM,–
COc1ccc2c(c1)c1c(c(=O)n(-c3ccc(OC)c(OC)c3)c(=O)n1Cc1ccccc1F)n2C,–,–,–,·,?,–
COc1ccc(S(=O)(=O)N2CCN(CCCOc3ccc(F)cc3)CC2)cc1OC,–,–,–,·,–,–
COc1ccc(N2CCN(CC(=O)Nc3ncc(C)s3)CC2)cc1,–,–,–,·,–[2.33 µM],–
CCOC(=O)c1ccc(NC(=O)C2=C(C)Nc3nc(SCc4ccc(Cl)cc4)nn3C2c2ccc(OC)cc2)cc1 (stereo not given),–,–,–,·,–,–
C=CCn1c(SCC(C)=O)nnc1-c1cc(-c2ccccc2)sc1N,–,?,–,–,11µM,?
CCCCN(C)c1nc2c(S(=O)(=O)c3ccc(CC)cc3)nnn2c2ccc(Cl)cc12,–,–,–,·,–,–
COc1cc(C(=O)Nc2nnc(SCC(=O)NCC3CCCO3)s2)cc(OC)c1OC (stereo not given),–,?,–,·,71µM,–
CSc1ccc2nnc(-c3cccc(F)c3)n2n1,–,–,–,–,40µM,–
COc1ccccc1CN1CCCC(C(=O)N(C)Cc2ccccc2)C1 (stereo not given),–,–,?,–,?,3.16µM
Cc1cccc(-n2c(=O)c3ccccc3n3c(=S)[nH]nc23)c1C,–,–,–,·,1.1µM,25µM
COc1cc(OC)c2c(-c3ccccc3)cc(=O)oc2c1C(CCN1CCCCC1)c1ccc(N(C)C)cc1 (stereo not given),–,16µM,?,·,?,11µM
COc1ccc(NC(=O)C2(c3cccs3)CCOCC2)cc1Cl,–,–,–,·,–,–
CC(=O)c1n[nH]nc1NC(=O)c1ccccc1,–,50µM,–,·,50µM,20µM
O=S(=O)(c1ccccc1)c1nc(-c2ccccc2)oc1N1CCCC1,–,–,–,–[2.29 µM],–,79µM
